Source: the supplement of paper PMC11732987, “Enantioselective OTUD7B fragment discovery through chemoproteomics screening and high-throughput optimisation” (Communications Chemistry, 2025)

Assays:
Assay in all cases: log2 ratio of Biotin-Ahx-Ub-VS probe labelling (fragment/DMSO); higher = less target engagement (more negative = stronger competition), active = hit call of the paper (q ≤ 0.05, log2 ratio ≤ -1)
Settings in all cases: compound concentration: 200 uM; treatment time: 3 h
ALG13 = target: T1, ALG13 (UniProt Q9NP73)
T1 sequence (whole entry): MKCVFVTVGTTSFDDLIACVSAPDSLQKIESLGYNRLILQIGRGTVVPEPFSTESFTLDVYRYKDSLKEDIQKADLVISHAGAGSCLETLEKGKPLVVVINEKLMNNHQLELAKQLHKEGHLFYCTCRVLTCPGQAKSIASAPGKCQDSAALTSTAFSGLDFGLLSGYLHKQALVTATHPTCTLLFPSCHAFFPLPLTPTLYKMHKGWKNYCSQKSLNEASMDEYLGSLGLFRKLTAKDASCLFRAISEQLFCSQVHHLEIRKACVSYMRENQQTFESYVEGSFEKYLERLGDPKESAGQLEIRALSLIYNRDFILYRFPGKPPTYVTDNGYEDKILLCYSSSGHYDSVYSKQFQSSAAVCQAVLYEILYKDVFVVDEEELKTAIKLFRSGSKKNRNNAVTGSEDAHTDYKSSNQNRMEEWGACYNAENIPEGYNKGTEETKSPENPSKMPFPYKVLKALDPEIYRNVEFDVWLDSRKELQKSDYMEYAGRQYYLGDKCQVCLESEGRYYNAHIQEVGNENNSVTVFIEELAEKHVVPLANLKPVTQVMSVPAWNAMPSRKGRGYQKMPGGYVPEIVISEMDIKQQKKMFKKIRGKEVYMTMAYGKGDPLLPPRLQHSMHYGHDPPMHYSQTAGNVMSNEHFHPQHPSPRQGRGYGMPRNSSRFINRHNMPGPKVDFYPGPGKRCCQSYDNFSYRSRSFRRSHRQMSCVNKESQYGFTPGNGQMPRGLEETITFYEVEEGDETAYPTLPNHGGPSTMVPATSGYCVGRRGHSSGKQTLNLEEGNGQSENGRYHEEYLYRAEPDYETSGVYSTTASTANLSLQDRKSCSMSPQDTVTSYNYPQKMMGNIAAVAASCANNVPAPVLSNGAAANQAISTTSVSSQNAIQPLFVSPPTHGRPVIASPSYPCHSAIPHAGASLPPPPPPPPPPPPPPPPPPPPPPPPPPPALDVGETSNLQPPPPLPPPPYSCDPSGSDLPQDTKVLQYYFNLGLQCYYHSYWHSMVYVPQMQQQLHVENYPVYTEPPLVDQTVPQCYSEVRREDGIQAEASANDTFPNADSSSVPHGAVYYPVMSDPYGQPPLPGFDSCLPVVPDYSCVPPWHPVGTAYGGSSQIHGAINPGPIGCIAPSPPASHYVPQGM
How it was run: (§1)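 HEK293T lysate (495 µg per sample, in Tris/CHAPS/IGEPAL buffer with protease inhibitors) was exposed in triplicate for 3 h to fragment at 200 µM or to vehicle, then to Biotin-Ahx-Ub-VS at 0.5 µM final for 1 h. Labelled DUBs were enriched on NeutrAvidin, digested with LysC and trypsin, and analysed by diaPASEF LC-MS/MS. Spectronaut label-free quantities were normalised to the global median, and values are average log2 ratios of fragment over vehicle from an unpaired t-test. Only proteins with ≥2 unique peptides were used.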

ATXN3 = ATXN3 (UniProt P54252)
Chain of ATXN3 (P54252 whole entry): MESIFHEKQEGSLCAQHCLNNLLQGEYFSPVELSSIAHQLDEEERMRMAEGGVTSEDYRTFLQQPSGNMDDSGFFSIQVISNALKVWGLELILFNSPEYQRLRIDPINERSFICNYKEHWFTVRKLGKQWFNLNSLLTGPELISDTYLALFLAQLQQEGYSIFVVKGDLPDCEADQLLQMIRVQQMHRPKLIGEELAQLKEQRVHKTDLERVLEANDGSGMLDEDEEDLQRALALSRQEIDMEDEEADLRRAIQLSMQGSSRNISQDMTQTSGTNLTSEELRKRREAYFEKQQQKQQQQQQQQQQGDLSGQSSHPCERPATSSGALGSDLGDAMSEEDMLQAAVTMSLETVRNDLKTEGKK
How it was run: as §1

BAP1 = target: T2, BAP1 (UniProt Q92560)
T2 sequence (whole entry): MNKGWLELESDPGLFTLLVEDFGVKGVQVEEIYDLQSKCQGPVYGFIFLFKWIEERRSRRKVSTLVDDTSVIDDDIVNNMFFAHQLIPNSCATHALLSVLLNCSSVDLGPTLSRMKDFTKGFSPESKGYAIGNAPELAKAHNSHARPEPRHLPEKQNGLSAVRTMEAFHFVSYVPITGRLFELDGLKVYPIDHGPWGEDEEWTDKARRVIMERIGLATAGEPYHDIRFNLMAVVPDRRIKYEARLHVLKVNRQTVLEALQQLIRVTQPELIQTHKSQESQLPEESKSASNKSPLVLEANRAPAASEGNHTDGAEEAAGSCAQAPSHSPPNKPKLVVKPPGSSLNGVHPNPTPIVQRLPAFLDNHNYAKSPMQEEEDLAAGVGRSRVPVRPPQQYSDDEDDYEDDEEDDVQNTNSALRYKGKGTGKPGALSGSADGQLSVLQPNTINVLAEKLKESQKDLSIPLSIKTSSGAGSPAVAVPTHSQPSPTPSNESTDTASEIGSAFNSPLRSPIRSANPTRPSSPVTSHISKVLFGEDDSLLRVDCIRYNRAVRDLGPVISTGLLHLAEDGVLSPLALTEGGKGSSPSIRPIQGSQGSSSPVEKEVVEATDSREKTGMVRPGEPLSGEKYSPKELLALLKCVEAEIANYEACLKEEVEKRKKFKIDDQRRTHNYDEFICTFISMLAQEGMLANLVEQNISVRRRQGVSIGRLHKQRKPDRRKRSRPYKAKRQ
How it was run: as §1

EIF3F = EIF3F (UniProt O00303)
Chain of EIF3F (O00303 whole entry): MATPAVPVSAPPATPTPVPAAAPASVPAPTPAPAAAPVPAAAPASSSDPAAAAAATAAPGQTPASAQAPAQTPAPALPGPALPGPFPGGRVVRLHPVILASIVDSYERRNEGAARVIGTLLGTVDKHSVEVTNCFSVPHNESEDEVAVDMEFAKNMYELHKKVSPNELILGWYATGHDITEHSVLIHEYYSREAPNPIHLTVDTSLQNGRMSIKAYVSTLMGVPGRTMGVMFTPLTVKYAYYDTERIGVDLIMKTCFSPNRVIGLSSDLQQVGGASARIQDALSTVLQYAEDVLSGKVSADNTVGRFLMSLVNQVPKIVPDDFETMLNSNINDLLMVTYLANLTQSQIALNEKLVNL
How it was run: as §1

EIF3H = EIF3H (UniProt O15372)
Chain of EIF3H (O15372 whole entry): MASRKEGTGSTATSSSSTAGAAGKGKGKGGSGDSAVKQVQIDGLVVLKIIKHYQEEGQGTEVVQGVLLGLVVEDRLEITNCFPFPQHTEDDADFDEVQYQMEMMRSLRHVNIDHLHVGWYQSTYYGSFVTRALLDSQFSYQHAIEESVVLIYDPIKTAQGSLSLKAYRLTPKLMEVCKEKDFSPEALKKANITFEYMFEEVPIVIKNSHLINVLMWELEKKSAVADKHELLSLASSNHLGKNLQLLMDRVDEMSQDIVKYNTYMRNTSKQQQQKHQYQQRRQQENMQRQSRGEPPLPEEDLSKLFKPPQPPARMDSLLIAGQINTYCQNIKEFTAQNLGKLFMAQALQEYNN
How it was run: as §1

FAM105A = target: T3, FAM105A (UniProt Q9NUU6)
T3 sequence (whole entry): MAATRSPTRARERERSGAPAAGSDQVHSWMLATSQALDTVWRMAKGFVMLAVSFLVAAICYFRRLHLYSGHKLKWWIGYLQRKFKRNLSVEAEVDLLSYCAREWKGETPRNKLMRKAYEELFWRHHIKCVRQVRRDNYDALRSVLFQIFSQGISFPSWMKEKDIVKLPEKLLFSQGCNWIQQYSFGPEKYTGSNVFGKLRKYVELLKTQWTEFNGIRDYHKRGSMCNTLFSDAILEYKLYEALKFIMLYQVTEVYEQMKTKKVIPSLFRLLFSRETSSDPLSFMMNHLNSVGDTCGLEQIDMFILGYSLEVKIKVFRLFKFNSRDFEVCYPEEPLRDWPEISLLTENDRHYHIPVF
How it was run: as §1

OTUB1 = OTUB1 (UniProt Q96FW1)
Chain of OTUB1 (Q96FW1 whole entry): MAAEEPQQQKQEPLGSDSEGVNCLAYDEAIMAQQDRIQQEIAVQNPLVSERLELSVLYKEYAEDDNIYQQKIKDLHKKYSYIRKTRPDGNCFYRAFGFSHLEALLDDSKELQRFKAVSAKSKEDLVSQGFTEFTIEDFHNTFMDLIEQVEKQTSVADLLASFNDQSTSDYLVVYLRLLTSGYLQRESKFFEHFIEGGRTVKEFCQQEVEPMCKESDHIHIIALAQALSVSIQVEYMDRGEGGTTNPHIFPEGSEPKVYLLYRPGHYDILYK
How it was run: as §1

OTUD4 = target: T4, OTUD4 (UniProt Q01804)
T4 sequence (whole entry): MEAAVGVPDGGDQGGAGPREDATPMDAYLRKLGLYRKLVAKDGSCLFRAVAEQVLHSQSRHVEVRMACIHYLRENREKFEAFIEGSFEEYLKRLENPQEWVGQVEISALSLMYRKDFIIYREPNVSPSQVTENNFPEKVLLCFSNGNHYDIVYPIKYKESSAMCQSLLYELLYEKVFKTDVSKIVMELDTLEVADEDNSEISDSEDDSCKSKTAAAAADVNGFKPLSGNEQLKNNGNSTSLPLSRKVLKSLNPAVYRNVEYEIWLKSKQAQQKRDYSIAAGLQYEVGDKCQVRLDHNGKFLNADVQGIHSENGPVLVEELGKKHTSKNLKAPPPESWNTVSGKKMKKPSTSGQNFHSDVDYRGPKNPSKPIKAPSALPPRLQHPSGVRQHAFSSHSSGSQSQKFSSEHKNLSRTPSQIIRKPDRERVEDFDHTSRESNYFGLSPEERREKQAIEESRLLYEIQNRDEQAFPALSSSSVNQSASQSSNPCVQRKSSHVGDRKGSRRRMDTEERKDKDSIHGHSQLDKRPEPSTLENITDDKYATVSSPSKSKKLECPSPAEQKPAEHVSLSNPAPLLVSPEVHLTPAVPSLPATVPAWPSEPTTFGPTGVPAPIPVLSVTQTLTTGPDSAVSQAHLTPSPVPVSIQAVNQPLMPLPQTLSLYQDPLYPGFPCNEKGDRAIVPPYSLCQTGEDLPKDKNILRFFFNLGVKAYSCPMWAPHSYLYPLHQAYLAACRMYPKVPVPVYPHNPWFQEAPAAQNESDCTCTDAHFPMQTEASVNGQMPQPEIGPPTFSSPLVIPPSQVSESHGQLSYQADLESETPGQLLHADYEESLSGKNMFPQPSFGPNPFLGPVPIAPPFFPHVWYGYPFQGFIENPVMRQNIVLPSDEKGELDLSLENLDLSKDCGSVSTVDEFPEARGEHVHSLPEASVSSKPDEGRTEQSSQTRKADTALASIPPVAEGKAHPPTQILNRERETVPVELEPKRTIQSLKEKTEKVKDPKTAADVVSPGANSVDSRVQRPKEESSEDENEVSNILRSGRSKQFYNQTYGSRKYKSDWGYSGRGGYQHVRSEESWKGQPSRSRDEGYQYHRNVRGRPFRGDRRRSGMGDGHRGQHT
How it was run: as §1

OTUD5 = target: T5, OTUD5 (UniProt Q96G74)
T5 sequence (whole entry): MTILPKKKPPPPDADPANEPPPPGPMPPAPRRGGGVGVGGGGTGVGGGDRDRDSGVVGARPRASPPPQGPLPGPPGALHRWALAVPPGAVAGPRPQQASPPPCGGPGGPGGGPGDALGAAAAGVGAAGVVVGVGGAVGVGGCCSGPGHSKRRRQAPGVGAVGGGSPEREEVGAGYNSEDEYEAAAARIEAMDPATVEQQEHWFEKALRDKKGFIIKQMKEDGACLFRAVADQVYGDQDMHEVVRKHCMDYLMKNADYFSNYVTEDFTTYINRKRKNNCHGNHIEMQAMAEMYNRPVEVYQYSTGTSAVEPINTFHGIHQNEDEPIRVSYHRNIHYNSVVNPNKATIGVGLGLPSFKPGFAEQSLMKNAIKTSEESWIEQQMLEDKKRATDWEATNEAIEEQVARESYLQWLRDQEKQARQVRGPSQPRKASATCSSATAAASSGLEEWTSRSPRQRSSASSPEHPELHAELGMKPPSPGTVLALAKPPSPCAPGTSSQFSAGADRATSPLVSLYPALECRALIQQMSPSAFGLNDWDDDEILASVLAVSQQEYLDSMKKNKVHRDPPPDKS
How it was run: as §1

Measured: log2 ratio of Biotin-Ahx-Ub-VS probe labelling

O=C(CCl)N1CCC(C(O)c2ccc(F)cc2)CC1 (centres undefined)
inactive: ALG13 0.00454 | ATXN3 -0.475 | BAP1 -0.334 | EIF3F -0.0081 | EIF3H 0.17 | FAM105A -0.0782 | OTUB1 -0.215 | OTUD4 -0.0305 | OTUD5 -0.189
